Shown are actives, neighbours in structure and some others; about 3.5% of the full set was active somewhere.
Sm TGR block – blocks Schistosoma mansoni thioredoxin glutathione reductase; Q962Y6; purified TGR, DTNB reduction, TNB absorbance 405 nm; Potency, µM (top dose mostly 114 µM), inactives show at the top dose activity change, negative = inhibition, hits mostly inhibitors; hit rate 3% among 360,000; AID 485364; also: % is scaled to controls: 0 for no effect and ±100 for the full control effect; nearly all actives have a fitted effect of over 60% in size
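First, TGR (20 nM dispensed) and NADPH were mixed with compound. Second, a 15 min room-temperature incubation followed. Third, further NADPH and then DTNB were added to start the reaction. Finally, TNB absorbance was monitored kinetically.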
Giardia FBPA inh – blocks Giardia fructose-bisphosphate aldolase activity; purified Giardia FBPA; A8B2U2; hit rate 0.71% among 290,000; AID 2451; Potency, µM (top dose mostly 59.6 µM), for the others: at the highest dose activity, negative = inhibition, usual class: inhibitors; also: % is scaled to controls: 0 for no effect and ±100 for the full control effect; nearly all actives have a fitted effect of over 55% in size
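40 nM FBPA preincubated 10 min at RT with compound (up to 57.5 uM final), then substrate plus GAPDH/TPI/NAD/arsenate coupling and diaphorase/resazurin added. Fluorescence read after 20 min at RT, 525/598 nm.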
LmPK inhibitor – blocks Leishmania mexicana pyruvate kinase activity; Potency, µM (highest dose often 57.5 µM), for the others: at the highest dose activity change, negative = inhibition, most hits filed as inhibitors; purified LmPK, Kinase-Glo ATP luminescence, 1 h; hit rate 0.37% among 290,000; Q27686; also: % is scaled to controls: 0 for no effect and ±100 for the full control effect
Target sequence (Q27686 whole entry, looked up): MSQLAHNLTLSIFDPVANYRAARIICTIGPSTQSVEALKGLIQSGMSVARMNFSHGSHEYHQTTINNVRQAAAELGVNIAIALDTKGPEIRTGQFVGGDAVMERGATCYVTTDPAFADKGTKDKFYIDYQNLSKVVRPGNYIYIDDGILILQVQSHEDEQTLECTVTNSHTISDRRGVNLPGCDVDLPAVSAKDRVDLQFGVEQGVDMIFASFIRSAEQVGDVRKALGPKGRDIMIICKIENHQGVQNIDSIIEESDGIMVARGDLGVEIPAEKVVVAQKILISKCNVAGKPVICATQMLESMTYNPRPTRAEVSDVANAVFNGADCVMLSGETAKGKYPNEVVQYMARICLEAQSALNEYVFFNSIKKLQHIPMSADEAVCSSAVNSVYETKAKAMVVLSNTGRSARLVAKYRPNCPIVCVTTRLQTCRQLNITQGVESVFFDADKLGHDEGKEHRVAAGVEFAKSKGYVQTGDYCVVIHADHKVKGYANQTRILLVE
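Pyruvate kinase activity monitored as ATP production (luciferase luminescence). Conditions: 0.1 nM enzyme, 0.5 mM PEP, 0.1 mM ADP, 1 h, RT; normalized against uninhibited and no-enzyme wells.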
NS1 function inh – inhibitors of influenza NS1 protein function; Potency, µM (doses to about 46.1 µM), inactives show at the top dose activity, positive = more growth; AID 2326; hit rate 0.4% among 270,000; calls by dose curve; also: actives are rising curves; nearly all actives have a fitted effect of over 50% in size
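S. cerevisiae expressing influenza A NS1, grown in glucose, washed, then diluted 1:100 into pH 6.0 -URA galactose medium with 23 nl compound. Growth recovery read as OD600; NS1-free strain serves as control.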
RE007 growth inh – less growth of the S. pombe RE007 Vpr strain. Potency, µM (highest dose often 92.2 µM), for the others: at the top dose activity change, negative = less growth, hits mostly inhibitors. S. pombe RE007 Vpr strain, BacTiter-Glo ATP luminescence, 24 h. hit rate 0.21% among 360,000; active = well fitted falling curve with a large enough effect; inconclusive = small, poorly fitted or top-dose-only effect; inactive = no such curve, though single readings can be large or run the other way; also: % is scaled to controls: 0 for no effect and ±100 for the full control effect; nearly all actives have a fitted effect of over 50% in size
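Fission yeast strain RE007, carrying one chromosomally integrated HIV-1 vpr copy, was seeded at OD 0.01 in PMG+AL medium with 23 nL pinned compound. After 24 h at 30 °C and 99% humidity, viability was read by BacTiter-Glo luminescence.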
Tb PYK inh – blocks Trypanosoma brucei pyruvate kinase; Potency, µM (highest dose often 76.8 µM), without a hit: at the top dose activity, negative = inhibition, actives largely listed as inhibitors; hit rate 0.12% among 410,000; TbPYK enzyme, Kinase-Glo Plus ATP luminescence, 45 min; AID 624173; also: % is scaled to controls: 0 for no effect and ±100 for the full control effect; nearly all actives have a fitted effect of over 50% in size
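Glycolytic pyruvate kinase of T. brucei was incubated with substrate, test compound and 130 uM ADP for 45 minutes at room temperature. Luminescent Kinase-Glo Plus signal was measured after 10 minutes.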
Numbers without * were called inactive; ? = inconclusive; · = not tested or not shown; [ ] = remark or other dose. Unless noted, calls follow the shape of the dose curve; as a rule, active = well fitted curve in the direction sought with a large enough effect; inconclusive = small, poorly fitted or top-dose-only effect, or another doubt; inactive = no such curve, though single readings can be large; an effect the other way counts as inactive or inconclusive. Potency is read from the fitted curve at half-maximal effect.

SMILES | Sm TGR block | Giardia FBPA inh | LmPK inhibitor | NS1 function inh | RE007 growth inh | Tb PYK inh
Cc1ccccc1Nc1cc(C(=O)NC2CCC(C)CC2)c2ccccc2n1 (stereo not drawn) | 11% | · | · | · | · | 0%
CC[C@@]1(c2ccccc2)C(=O)N(C(=O)OC)N1C(=O)OC | 2µM* | -8% | 1% | 18% | 14% | -7%
O=C(Nc1ccccc1)c1ccc2nc(-c3ccco3)c(-c3ccco3)nc2c1 | 3.2µM* | ? | 0% | -40% | -6% | ?
CC(c1ccc(F)cc1)n1c(Cn2ncc3ccccc3c2=O)n[nH]c1=S (stereo not drawn) | 0% | 6% | 6% | -1% | 18% | 13µM*
Cc1ccc(NC2=C(N3CCCCC3)C(=O)c3ccccc3C2=O)cc1 | 13µM* | ? | -9% | -13% | -4% | 0%
Cn1c(=O)n(CCc2ccccc2)c(=O)c2c1nc1n2CCN1c1ccc(Cl)cc1 | 1% | · | · | · | · | 4%
O=C(CC1SC(=O)N(c2ccccc2)C1=O)Nc1ccc(Br)cc1 (stereo not drawn) | 3.2µM* | -10% | -6% | 6% | -19% | -4%
CC(/C=C/c1ccco1)=N\NC(=O)c1cc(Cl)ccc1O | 8.9µM* | -27% | 20% | 0% | -17% | -7%
COc1cccc(CNC(=O)c2c(C)nn(-c3cccc(C)c3)c2-n2cccc2)c1 | 5% | · | · | · | · | -7%[15.4 µM]
CC(=O)/C(=C\N(C)C)Sc1ccc(Cl)cc1 | ? | 1% | 0% | 2% | 2% | 0%
CN1CCC(O)(c2ccc(F)cc2)C(C(=O)c2ccc(F)cc2)C1 (stereo not drawn) | · | · | · | · | · | 1%
COc1ccccc1C(CNC(=O)c1ccco1)N1CCCC1 (stereo not drawn) | -18% | · | · | · | -4% | 0%
O=C(Nc1nc(-c2ccc([N+](=O)[O-])cc2)cs1)c1c(F)cccc1F | -1% | 0% | 0% | 13% | 1% | -6%
Cc1oc(-c2ccc(Cl)cc2)nc1CS(=O)CC(=O)NC1CCCCCC1 (stereo not drawn) | 10µM* | · | -1% | 15% | -5% | 3%
CCCCOc1ccc(C(=O)CCN2CCCCC2)cc1 | 0.32µM* | -5% | 2% | -43% | ? | -16%
O=C(NCc1ccccc1F)c1sc2ncccc2c1-n1cccc1 | 1% | · | · | · | · | 5%
CCn1c(SCC(=O)N/N=C/C=C/c2ccco2)nc2ccccc21 | 14µM* | -30% | 2% | 25% | 1% | -13%
O=C(NC1CC(=O)N(c2ccc(F)cc2)C1)c1cc2ccccc2o1 (stereo not drawn) | 2% | · | · | · | · | 1%
Oc1ccc(Cl)c2cccnc12 | · | 0% | · | · | 13% | -6%
CC(C)CNC(=O)c1noc2c1CCCC2 | 0% | -4% | -1% | ? | ? | 2%
C/C=C(/CC[C@@H](C)[C@H]1CCC2C3=CC[C@H]4[C@H](C)[C@@H](O)CC[C@]4(C)C3CC[C@@]21C)C(C)C (stereo partly drawn) | · | 6% | · | · | · | 0%
COc1cccc(CN2CCN(C3CCN(c4ccccc4C)CC3)CC2CCO)c1 (stereo not drawn) | ? | -4% | 2% | 3% | -12% | 2%
COc1ccc(C2c3c(-c4ccccc4O)n[nH]c3C(=O)N2CCc2ccccc2)cc1 (stereo not drawn) | 7% | · | · | · | · | -5%
COc1ccc(CCN(Cc2ccccn2)C(=S)Nc2ccc(C)cc2)cc1OC | 17% | -4% | 4% | 5% | 15% | 3%
O=C(c1ccccc1)c1cc(Cl)ccc1N1C(=O)C=CC1=O | 0.79µM* | ? | ? | · | 25µM* | 4.5µM*
SMILES | Sm TGR block | Giardia FBPA inh | LmPK inhibitor | NS1 function inh | RE007 growth inh | Tb PYK inh
Cc1ccsc1/C=C/c1ccc2ccccc2n1 | 2% | -14% | ? | -84% | -30% | -1%
COc1cc(Cl)c(C)cc1NC(=O)CSc1cc(-c2ccccc2)nc(C)n1 | 6% | · | · | · | · | 6%
CCNc1nc(C)cc(COC)c1C#N | 25µM* | 5% | 0% | 0% | -11% | -13%
COc1cccc(-c2nc3c(c(SCc4ccccc4Cl)n2)Cc2c(CO)cnc(C)c2O3)c1 | -11% | · | · | · | · | -9%
CCOCCSc1nc2c(c(-c3cccs3)c1C#N)CC/C2=C/c1cccs1 | 45µM* | -7% | 0% | ? | -12% | -3%
CCCc1cc(SCC(=O)Nc2c(C)n(C)n(-c3ccccc3)c2=O)n2c(nc3ccccc32)c1C#N | 1.8µM* | ? | 4% | 19% | 5% | 0%
COc1ccc(N2C(=O)CC(NCC#N)C2=O)cc1 (stereo not drawn) | 14µM* | 0% | 3% | -1% | ? | -8%
COc1cc(N)n(S(=O)(=O)c2ccc(C)cc2)n1 | -5% | 8% | 2% | 8% | 1% | -4%
O=C(O)c1ccc(CN2C(=O)c3ccc(C(=O)O)cc3C2=O)cc1 | -9% | 11% | 6% | -1% | -10% | 6%
CC1(C)Cc2c(c(N3CCCC3)[nH]c(=S)c2C#N)CO1 | -25% | -4% | -13% | 2% | · | ·
COc1cccc(C(=O)NC2C(=O)N3C(C(=O)O)=C(COC(C)=O)CSC23)c1 (stereo not drawn) | 13µM* | · | · | · | 1% | -3%
O=C(Oc1ccc[nH]c1=O)c1cc([N+](=O)[O-])cc([N+](=O)[O-])c1 | 79µM* | ? | -2% | 3% | · | 2%
CCn1cc(C(=O)NC(=S)Nc2ccccc2[N+](=O)[O-])cn1 | -4% | · | 0% | 8% | -15% | 0%
CNC(=O)N/N=C(\N)c1ccccn1 | 12% | ? | -4% | 1% | 1% | 0%
Cc1cccc(NC(=O)c2ccc(CN3CC(=O)N4CCCCC4C3=O)cc2)c1C (stereo not drawn) | -5% | · | · | · | · | -3%
O=S(=O)(NCc1ccco1)c1ccc2c(c1)Cc1ccccc1-2 | 7.9µM* | -1% | 2% | -5% | 1% | -8%
COc1ccc2oc(=O)c(/C(C)=N/Nc3ccccc3)cc2c1 | 45µM* | -6% | -2%[11.5 µM] | · | -8% | -9%
COc1ccc(Br)cc1CN(C)C(C)C(=O)Nc1cccc(C(C)=O)c1 (stereo not drawn) | 22µM* | 6% | 11% | · | 2% | -3%
COC(=O)N1C(=O)[C@](Cc2ccccc2)(c2ccccc2)N1C(=O)OC | 3.5µM* | 4% | -8% | 14% | 2% | -1%
CCCOc1ccc(C2C(=O)N(C3CCCCCC3)CC(=O)N2CCC)cc1OC (stereo not drawn) | 1% | · | · | · | · | 4%
